# Results from PubChem BioAssay AID1159580 (chemical genetic matrix, 2015).
# Values joined by “and” are separate entries in the source; they are usually repeats but may differ in a detail not shown here. Equal values may be shown once. Out of some 5,500 compounds screened, about 2,000 (36%) were called active. Roughly 18% stayed inconclusive and do not appear here. The list shows a part of the results. Unmarked numbers belong to inactive results. Rule as the data show it: active = normalized growth mostly below about 0.91 (no sharp cut-off); inconclusive = no clear call, values can overlap the other calls; inactive = mostly above about 0.92.
# Test: chemical genetic growth profiling, strain panel (AID 1159580);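 also: tested at 20 µM; growth read once vehicle control cultures reached saturation at 30 °C; 1 = growth at the plate median or of vehicle wells; lower values mean less growth of the strain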
# Conditions: S. cerevisiae deletion strains, growth OD
smiles,measurement,setting,value
C[C@]12CCC(=O)C=C1C=CC1C2CC[C@@]2(C)C1CC[C@@]21CCC(=O)O1 (stereo partly specified),normalized growth,"locus YAL013W, strain DEP1, active compounds read low",0.956
same,normalized growth,"locus YAL021C, strain ccr4, active compounds read low",0.971
same,normalized growth,"locus YAL026C, strain drs2, active compounds read low",0.97
same,normalized growth,"locus YAL030W, strain snc1, active compounds read low",0.974
same,normalized growth,"locus YBL061C, strain skt5, active compounds read low",0.977
same,normalized growth,"locus YBR009C, strain hhf1, active compounds read low",0.962
same,normalized growth,"locus YBR021W, strain FUR4, active compounds read low",1
same,normalized growth,"locus YBR023C, strain chs3, active compounds read low",0.979
same,normalized growth,"locus YBR171W, strain sec66, active compounds read low",0.966
same,normalized growth,"locus YBR229C, strain ROT2, active compounds read low",0.979
same,normalized growth,"locus YBR231C, strain swc5, active compounds read low",0.989
same,normalized growth,"locus YBR279W, strain paf1, active compounds read low",0.983
same,normalized growth,"locus YCL011C, strain gbp2, active compounds read low",0.968
same,normalized growth,"locus YCL016C, strain dcc1, active compounds read low",0.976
same,normalized growth,"locus YCL029C, strain bik1, active compounds read low",0.949
same,normalized growth,"locus YCL061C, strain MRC1, active compounds read low",0.954
same,normalized growth,"locus YCL069W, strain vba3, active compounds read low",0.974
same,normalized growth,"locus YCR088W, strain abp1, active compounds read low",0.974
same,normalized growth,"locus YDL005C, strain med2, active compounds read low",0.98
same,normalized growth,"locus YDL035C, strain GPR1, active compounds read low",0.962
same,normalized growth,"locus YDL040C, strain nat1, active compounds read low",0.977
same,normalized growth,"locus YDL074C, strain BRE1, active compounds read low",0.872
same,normalized growth,"locus YDL101C, strain DUN1, active compounds read low",0.877 (active)
same,normalized growth,"locus YDL185W, strain tfp1, active compounds read low",0.967
same,normalized growth,"locus YDL192W, strain arf1, active compounds read low",0.866 (active)
same,normalized growth,"locus YDR001C, strain nth1, active compounds read low",0.952
same,normalized growth,"locus YDR069C, strain doa4, active compounds read low",0.984
same,normalized growth,"locus YDR101C, strain arx1, active compounds read low",0.955
same,normalized growth,"locus YDR137W, strain rgp1, active compounds read low",0.75 (active)
same,normalized growth,"locus YDR150W, strain NUM1, active compounds read low",0.985
same,normalized growth,"locus YDR159W, strain sac3, active compounds read low",0.901
same,normalized growth,"locus YDR162C, strain NBP2, active compounds read low",0.584 (active)
same,normalized growth,"locus YDR195W, strain ref2",1.12
same,normalized growth,"locus YDR297W, strain sur2, active compounds read low",0.981
same,normalized growth,"locus YDR318W, strain mcm21, active compounds read low",0.956
same,normalized growth,"locus YDR334W, strain swr1, active compounds read low",0.977
same,normalized growth,"locus YDR335W, strain msn5, active compounds read low",0.976
same,normalized growth,"locus YDR388W, active compounds read low",0.969
same,normalized growth,"locus YDR392W, strain spt3, active compounds read low",0.662 (active)
same,normalized growth,"locus YDR502C, strain sam2, active compounds read low",0.914 (active)
same,normalized growth,"locus YEL003W, strain gim4, active compounds read low",0.962
same,normalized growth,"locus YEL037C, strain rad23, active compounds read low",0.971
same,normalized growth,"locus YEL061C, strain CIN8 (second series), active compounds read low",0.967
same,normalized growth,"locus YEL061C, strain CIN8, active compounds read low",0.978
same,normalized growth,"locus YER015W, strain faa2, active compounds read low",0.979
same,normalized growth,"locus YER016W, strain bim1, active compounds read low",0.975
same,normalized growth,"locus YER110C, active compounds read low",0.965
same,normalized growth,"locus YER111C, strain swi4, active compounds read low",0.962
same,normalized growth,"locus YER155C, strain BEM2 (second series), active compounds read low",0.988
same,normalized growth,"locus YER155C, strain BEM2, active compounds read low",0.996
same,normalized growth,"locus YER167W, strain BCK2, active compounds read low",0.956
same,normalized growth,"locus YFR010W, strain ubp6, active compounds read low",0.986
same,normalized growth,"locus YGL078C, strain dbp3, active compounds read low",0.985
same,normalized growth,"locus YGL086W, strain mad1, active compounds read low",0.917 (active)
same,normalized growth,"locus YGL167C, strain pmr1, active compounds read low",0.968
same,normalized growth,"locus YGL173C, strain kem1, active compounds read low",0.953
same,normalized growth,"locus YGL227W, strain vid30, active compounds read low",0.988
same,normalized growth,"locus YGL240W, strain doc1, active compounds read low",0.992
same,normalized growth,"locus YGL248W, strain PDE1, active compounds read low",0.919
same,normalized growth,"locus YGL253W, strain hxk2, active compounds read low",0.947
same,normalized growth,"locus YGR135W, strain pre9, active compounds read low",0.936
same,normalized growth,"locus YGR252W, strain gcn5, active compounds read low",0.969
same,normalized growth,"locus YHR013C, strain ard1, active compounds read low",0.901
same,normalized growth,"locus YHR027C, strain rpn1, active compounds read low",0.982
same,normalized growth,"locus YHR030C, strain SLT2, active compounds read low",0.948 and 0.967
same,normalized growth,"locus YHR079C, strain IRE1 (second series), active compounds read low",0.971
same,normalized growth,"locus YHR079C, strain IRE1, active compounds read low",0.98
same,normalized growth,"locus YHR094C, strain hxt1, active compounds read low",0.974
same,normalized growth,"locus YHR129C, strain ARP1, active compounds read low",0.939
same,normalized growth,"locus YHR142W, strain chs7, active compounds read low",0.922
same,normalized growth,"locus YHR200W, strain rpn10, active compounds read low",0.984
same,normalized growth,"locus YIL066C, strain RNR3, active compounds read low",0.95
same,normalized growth,"locus YIL073C, strain SPO22, active compounds read low",0.948
same,normalized growth,"locus YIL125W, strain kgd1, active compounds read low",0.979
same,normalized growth,"locus YIR030C, strain dcg1, active compounds read low",0.979
same,normalized growth,"locus YJL092W, strain hpr5, active compounds read low",0.963
same,normalized growth,"locus YJL095W, strain BCK1 (second series), active compounds read low",0.984
same,normalized growth,"locus YJL095W, strain BCK1, active compounds read low",0.807 and 0.975
same,normalized growth,"locus YJL115W, strain asf1, active compounds read low",0.971
same,normalized growth,"locus YJL129C, strain trk1, active compounds read low",0.95
same,normalized growth,"locus YJL134W, strain LCB3, active compounds read low",0.982
same,normalized growth,"locus YJL154C, strain vps35, active compounds read low",0.979
same,normalized growth,"locus YJL164C, strain tpk1, active compounds read low",0.946
same,normalized growth,"locus YJL166W, strain qcr8, active compounds read low",0.993
same,normalized growth,"locus YJL168C, strain set2, active compounds read low",0.969
same,normalized growth,"locus YJL187C, strain SWE1 (second series), active compounds read low",0.931
same,normalized growth,"locus YJL187C, strain SWE1, active compounds read low",0.973
same,normalized growth,"locus YJR043C, strain POL32, active compounds read low",1.06
same,normalized growth,"locus YJR066W, strain TOR1, active compounds read low",0.951
same,normalized growth,"locus YKL009W, strain mrt4, active compounds read low",0.948
same,normalized growth,"locus YKL068W, active compounds read low",0.966
same,normalized growth,"locus YKL085W, strain MDH1 (second series), active compounds read low",0.971
same,normalized growth,"locus YKL085W, strain MDH1, active compounds read low",0.971
same,normalized growth,"locus YKL160W, strain elf1, active compounds read low",0.982
same,normalized growth,"locus YKR001C, strain vps1, active compounds read low",0.788 (active)
same,normalized growth,"locus YKR026C, strain gcn3, active compounds read low",0.98
same,normalized growth,"locus YKR091W, strain srl3, active compounds read low",0.969
same,normalized growth,"locus YLL001W, strain dnm1, active compounds read low",0.983
same,normalized growth,"locus YLL026W, active compounds read low",0.989
same,normalized growth,"locus YLL041C, strain sdh2, active compounds read low",0.983
same,normalized growth,"locus YLR027C, strain aat2, active compounds read low",0.994
same,normalized growth,"locus YLR039C, strain RIC1, active compounds read low",0.588 (active)
same,normalized growth,"locus YLR058C, strain SHM2, active compounds read low",0.959
same,normalized growth,"locus YLR102C, strain apc9, active compounds read low",0.973
same,normalized growth,"locus YLR113W, strain HOG1, active compounds read low",0.934
same,normalized growth,"locus YLR221C, strain rsa3, active compounds read low",0.956
same,normalized growth,"locus YLR258W, strain gsy2, active compounds read low",0.964
same,normalized growth,"locus YLR262C, strain YPT6 (second series), active compounds read low",0.792 (active)
same,normalized growth,"locus YLR262C, strain YPT6, active compounds read low",0.525 (active)
same,normalized growth,"locus YLR268W, strain sec22, active compounds read low",0.914
same,normalized growth,"locus YLR320W, strain mms22, active compounds read low",0.9
same,normalized growth,"locus YLR330W, strain CHS5, active compounds read low",0.938
same,normalized growth,"locus YLR342W, strain FKS1 (second series), active compounds read low",0.785 (active)
same,normalized growth,"locus YLR342W, strain FKS1, active compounds read low",0.961
same,normalized growth,"locus YLR357W, strain rsc2, active compounds read low",1.01
same,normalized growth,"locus YLR370C, strain arc18, active compounds read low",0.969
same,normalized growth,"locus YLR371W, strain rom2, active compounds read low",0.975
same,normalized growth,"locus YLR384C, strain iki3, active compounds read low",0.993
same,normalized growth,"locus YLR418C, strain cdc73, active compounds read low",0.702 (active)
same,normalized growth,"locus YML016C, strain PPZ1, active compounds read low",0.973
same,normalized growth,"locus YML032C, strain rad52, active compounds read low",0.971
same,normalized growth,"locus YML120C, strain ndi1, active compounds read low",0.971
same,normalized growth,"locus YML124C, strain tub3, active compounds read low",0.986
same,normalized growth,"locus YMR058W, strain fet3, active compounds read low",0.964
same,normalized growth,"locus YMR078C, strain ctf18, active compounds read low",0.973
same,normalized growth,"locus YMR125W, strain sto1, active compounds read low",0.985
same,normalized growth,"locus YMR129W, active compounds read low",0.973
same,normalized growth,"locus YMR205C, strain PFK2, active compounds read low",0.938
same,normalized growth,"locus YMR223W, strain ubp8, active compounds read low",0.941
same,normalized growth,"locus YMR231W, strain pep5, active compounds read low",0.99
same,normalized growth,"locus YMR307W, strain GAS1, active compounds read low",0.597 (active)
same,normalized growth,"locus YNL067W, strain RPL9B, active compounds read low",0.937
same,normalized growth,"locus YNL071W, strain lat1, active compounds read low",0.927
same,normalized growth,"locus YNL128W, strain TEP1, active compounds read low",0.965
same,normalized growth,"locus YNL153C, strain GIM3, active compounds read low",0.953
same,normalized growth,"locus YNL183C, strain NPR1, active compounds read low",0.928
same,normalized growth,"locus YNL209W, strain ssb2, active compounds read low",0.985
same,normalized growth,"locus YNL233W, strain BNI4, active compounds read low",0.923
same,normalized growth,"locus YNL248C, strain rpa49, active compounds read low",0.912
same,normalized growth,"locus YNL250W, strain rad50, active compounds read low",0.981
same,normalized growth,"locus YNL271C, strain bni1, active compounds read low",0.968
same,normalized growth,"locus YNL298W, strain CLA4, active compounds read low",0.955
same,normalized growth,"locus YNL307C, strain MCK1, active compounds read low",0.831 (active)
same,normalized growth,"locus YNL322C, strain KRE1 (second series), active compounds read low",0.991
same,normalized growth,"locus YNL322C, strain KRE1, active compounds read low",0.997
same,normalized growth,"locus YNR049C, strain mso1, active compounds read low",0.947
same,normalized growth,"locus YNR052C, strain pop2, active compounds read low",0.906 (active)
same,normalized growth,"locus YOL012C, strain htz1",0.991
same,normalized growth,"locus YOL147C, strain pex11, active compounds read low",0.971
same,normalized growth,"locus YOR001W, strain rrp6, active compounds read low",1
same,normalized growth,"locus YOR061W, strain CKA2, active compounds read low",0.958
same,normalized growth,"locus YOR069W, strain VPS5, active compounds read low",0.975
same,normalized growth,"locus YOR070C, strain gyp1, active compounds read low",0.969
same,normalized growth,"locus YOR080W, strain dia2, active compounds read low",0.979
same,normalized growth,"locus YOR083W, strain WHI5, active compounds read low",0.975
same,normalized growth,"locus YOR106W, strain vam3, active compounds read low",0.961
same,normalized growth,"locus YOR136W, strain idh2, active compounds read low",0.963
same,normalized growth,"locus YOR144C, strain elg1, active compounds read low",0.976
same,normalized growth,"locus YOR184W, strain ser1, active compounds read low",0.724 (active)
same,normalized growth,"locus YOR231W, strain MKK1, active compounds read low",0.97
same,normalized growth,"locus YOR265W, strain rbl2, active compounds read low",0.983
same,normalized growth,"locus YOR270C, strain vph1, active compounds read low",0.771 (active)
same,normalized growth,"locus YOR290C, strain snf2, active compounds read low",0.947
same,normalized growth,"locus YOR316C, strain cot1, active compounds read low",0.968
same,normalized growth,"locus YPL051W, strain arl3, active compounds read low",0.969
same,normalized growth,"locus YPL055C, strain LGE1, active compounds read low",0.909
same,normalized growth,"locus YPL078C, strain atp4, active compounds read low",0.975
same,normalized growth,"locus YPL106C, strain sse1, active compounds read low",0.994
same,normalized growth,"locus YPL240C, strain hsp82, active compounds read low",0.998
same,normalized growth,"locus YPL241C, strain CIN2, active compounds read low",0.991
same,normalized growth,"locus YPL256C, strain CLN2, active compounds read low",0.946
same,normalized growth,"locus YPR119W, strain clb2, active compounds read low",0.981
same,normalized growth,"locus YPR141C, strain kar3, active compounds read low",0.947
same,normalized growth,"locus YPR163C, strain tif3, active compounds read low",0.867 (active)
same,normalized growth,"locus YPR167C, strain met16, active compounds read low",0.967
same,normalized growth,"strain wtn01, active compounds read low",0.902
